Source: the supplement of paper PMC7156485

Each molecule was assayed on HCC1569 (assay: H1.0 immunofluorescence intensity relative to DMSO (% of DMSO); higher = stronger H1.0 induction, active = 140 or more). Conditions: concentration: 10 µM; 24 h.
How it was run: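 Using 384-well plates with 800 cells per well in RPMI plus 10% FBS, HCC1569 and TDF cells were exposed to compounds at 10 µM, in triplicate, for 24 h at 37 °C. Imaging of six fields per well at ×10 followed H1.0 and DAPI staining. The reported quantity, H1.0 nuclear intensity or cell number, is a median of replicates given as percent of the plate control, and HCC1569 values were smoothed for positional effects.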
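Also: TDF is a line of transformed human dermal fibroblasts of mesenchymal origin.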

Compound	H1.0 immunofluorescence intensity
C=CCN1CCC23CCCCC2C1Cc1ccc(O)cc13.O=C(O)C(O)C(O)C(=O)O (configuration not stated) [Levallorphan tartrate]	100 (inactive)
CN(C)C(=O)Oc1cccc([N+](C)(C)C)c1 [Neostigmine]	101 (inactive)
CC1C(=O)OC2CCN3CC=C(COC(=O)C(C)(O)C1(C)O)C23 (configuration not stated) [Monocrotaline]	90.2 (inactive)
CC=C1CC(C)C(O)(CO)C(=O)OCC2=CCN3CCC(OC1=O)C23 (configuration not stated) [Retrorsine]	90.4 (inactive)
N#CC(C#N)=Cc1cc(O)c(O)c(O)c1 [Tyrphostin 25]	113 (inactive)
CC12CCC(O)CC1CCC1C2CCC2(C)C(c3ccc(=O)oc3)CCC12O (configuration not stated) [Bufalin]	107 (inactive)
c1cc2c(cc1C1OCC3C(c4ccc5c(c4)OCO5)OCC13)OCO2 (single isomer, unassigned; (-)) [(-)-Asarinin]	88.6 (inactive)
C[N+](C)(C)CC#CCN1CCCC1=O.[I-] [Oxotremorine methiodide]	98.8 (inactive)
O=C1NCN(c2ccccc2)C12CCN(CC1COc3ccccc3O1)CC2 (configuration not stated) [Spiroxatrine]	97.4 (inactive)
Cc1ccccc1-n1c(Cn2cnc3c(N)ncnc32)nc2cccc(C)c2c1=O	102 (inactive)
COC1=CC(=O)OC(CCc2ccc3c(c2)OCO3)C1 (configuration not stated) [Dihydromethysticin]	83.9 (inactive)
CN1C2CCC1CC(OC(=O)C(CO)c1ccccc1)C2 (configuration not stated) [Hyoscyamine]	94.8 (inactive)
